The values below come from PubChem BioAssay AID485364 (National Center for Advancing Translational Sciences (NCATS), 2010).

The structures appear in SMILES notation. The campaign covered roughly 360,000 compounds. About 11,000 (3.1%) were called active. About 4% were inconclusive and are not listed. The call rests on the fitted dose curve; in most records, active means well fitted inhibition curve with a large enough effect; inconclusive means small, poorly fitted or top-dose-only effect; inactive means no such curve, though single readings can be large or run the other way. What follows is part of a selection rich in actives, with near analogues and random picks from the rest. A call without a number means that no potency is given here.
Potency means the concentration at half of the fitted maximal effect.

The experiment has as its target Schistosoma mansoni thioredoxin glutathione reductase (TGR) (UniProt Q962Y6). Description: qHTS Assay for the Inhibitors of Schistosoma Mansoni Peroxiredoxins. Further: nearly all actives have a fitted effect of over 60% in size. The following applies: purified TGR, DTNB reduction, TNB absorbance 405 nm; series mostly up to 114 µM. The method in brief: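 First, TGR (20 nM dispensed) and NADPH were mixed with compound. Second, a 15 min room-temperature incubation followed. Third, further NADPH and then DTNB were added to start the reaction. Finally, TNB absorbance was monitored kinetically.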
For orientation: In qHTS, concentration-response curves come from the screen itself.
In the case of `O=C(CSc1ccc(-c2ccccn2)nn1)Nc1ccccc1`, the Potency entry is “inactive”.

As for `CCOc1ccccc1N(C)C(=O)c1cc2c(s1)-c1ccccc1OC2`, the Potency entry is “inactive”.

With `Cc1ccc(Sc2cc(C(=O)c3ccccc3C(=O)O)ccc2[N+](=O)[O-])cc1`, the Potency entry is “inactive”.

On to `CCCCNC(=O)C1CCCN(c2nnc(C)c3c(C)n(-c4ccc(Cl)cc4)nc23)C1` (stereo not drawn), for which the Potency result was “inactive”.

As for `CCCN(CCC)CCCNC(=O)Cn1ncc2c3ccccc3n(Cc3ccccc3)c2c1=O`, the Potency entry was “inactive”.

For the compound `Cc1ccc2c(=O)c(C(=O)c3ccc(Cl)cc3)cn(CC(=O)NC3CCCCC3)c2n1`, the Potency entry was “inactive”.

On to `CCO[C@@H]1OC(C(N)=O)=C[C@H](c2ccc(Br)cc2)[C@H]1CCCO`, for which the Potency entry was “inactive”.

For the compound `Cc1ccc(CNC(=O)CCS(=O)(=O)c2ccc3c(c2)CC(C)N3C(=O)C2CC2)o1` (stereo not drawn), the Potency is 44.7 µM (active).

Regarding `COc1cc(C2c3c(oc4ccccc4c3=O)C(=O)N2c2nc(C)c(C)s2)ccc1O` (stereo not drawn), the Potency entry was “inactive”.

For the compound `Cc1ccc2nc3c(cc(C(=O)NC4CCCCC4)c(=N)n3C(C)C)c(=O)n2c1`, the Potency result was “inactive”.

On to `Cc1ccc(-c2onc(C)c2C)cc1S(=O)(=O)Nc1ccccn1`, for which the Potency result was “inactive”.

Take `CSc1nn(Cc2cccc(C)c2)c(N)c1S(=O)(=O)c1ccccc1`: the Potency result is “inactive”.

`COc1ccc(C(=O)OCC(=O)N2CC(=O)Nc3ccccc32)cc1Br`: the Potency result is “inactive”.

With `COc1ccc(OC)c(C(c2nnnn2C(C)(C)C)N2CCc3ccccc3C2)c1` (stereo not drawn), the Potency result was “inactive”.

`O=C(NC1CCCC1)C(c1ccco1)N(C(=O)c1ccco1)c1ccc(F)cc1` (stereo not drawn): the Potency entry was “inactive”.

In the case of `O=C(NCc1ccco1)/C(=C/c1ccco1)NC(=O)c1ccccc1`, the Potency is 39.8 µM (active).

Consider `CCCCN(C(=O)c1ccc(C)o1)c1c(N)n(CCCC)c(=O)[nH]c1=O`, for which the Potency entry was “inactive”.

As for `CC(OC(=O)c1ccc2noc(-c3ccccc3)c2c1)C(N)=O` (stereo not drawn), the Potency was 35.5 µM (active).

`COc1cc(NS(=O)(=O)c2ccc(NC(=O)CN3C(=O)c4ccccc4C3=O)cc2)ncn1`: the Potency result is “inactive”.

Turning to `O=c1c2ccccc2oc2nc(C3CCCCC3)n(Cc3ccco3)c(=O)c12`, the Potency result is “inactive”.

`CC(C)(C)c1ccc(/C=C/C(=O)NC2CCS(=O)(=O)C2)cc1` (stereo not drawn): the Potency result is “inactive”.

Turning to `COc1ccccc1C(=O)N/C(=C/c1ccco1)C(=O)Nc1ccc(C(=O)O)cc1`, the Potency is 50.1 µM (active).

As to `COC(=O)Cc1ccc(NC(=S)NCc2ccco2)cc1`, the Potency result was “inactive”.

With `CCOc1ccc(C2CC(=O)c3c([nH]c(C(=O)OCc4ccccc4)c3C)C2)cc1` (stereo not drawn), the Potency result is “inactive”.

As for `S=C(NCCc1ccccc1)NCC1CCCO1` (stereo not drawn), the Potency entry was “inactive”.

On to `COc1ccc(-c2nc3sc(CCNS(=O)(=O)c4ccc(F)c(C)c4)c(C)n3n2)cc1`, for which the Potency result was “inactive”.

On to `Cc1ccc(C)c(NC(=O)C2CCCN(S(=O)(=O)c3cn(C)cn3)C2)c1` (stereo not drawn), for which the Potency result was “inactive”.

`COc1ccc(NC(=S)NC2CCS(=O)(=O)C2)cc1` (stereo not drawn): the Potency entry was “inactive”.

As to `O=C1CC[C@H](O)CCN1[C@H](CSc1ccc(Br)cc1)Cc1ccccc1`, the Potency result was “inactive”.

Regarding `Cc1ccc(C(=O)N/C(=C\c2ccco2)C(=O)NC2CCS(=O)(=O)C2)cc1` (stereo not drawn), the Potency is 31.6 µM (active).

For `COc1ccc(C(=O)COC(=O)CNC(=O)c2cccs2)cc1Br`, the Potency result was “inactive”.

As to `Cc1ccc2nc(N3C(=O)C(O)=C(C(=O)c4ccco4)C3c3cccc(O)c3)sc2c1` (stereo not drawn), the Potency result was “inactive”.

`CCOC(=O)COc1cc(OCC(=O)OCC)c2c(=O)cc(-c3ccccc3)oc2c1`: the Potency entry is “inactive”.

`COc1ccccc1/C=C/C(=O)NC(=S)N1CCOCC1`: the Potency entry was “inactive”.

Turning to `CC(OC(=O)c1ccc2ccccc2n1)C(=O)c1ccccc1` (stereo not drawn), the Potency result was “inactive”.

With `CCOc1ccccc1-n1c(SCC(=O)NCc2ccco2)nnc1-c1ccncc1`, the Potency was 44.7 µM (active).

`CCCCn1c(N)c(N(CC)C(=O)c2ccc(N(C)S(=O)(=O)c3ccc(C)cc3)cc2)c(=O)[nH]c1=O`: the Potency entry was “inactive”.

As for `CCS(=O)(=O)N1CCc2cc(C(=O)N3CCN(c4ccccc4OC)CC3)ccc21`, the Potency entry was “inactive”.

On to `O=C(O)CCS(=O)(=O)c1ccc(-c2ccccc2)cc1`, for which the Potency entry is “inactive”.

With `CCCCn1c(N)c(N(CC)C(=O)c2ccccc2C(F)(F)F)c(=O)[nH]c1=O`, the Potency result was “inactive”.

Take `CCCCN(C(=O)/C=C/c1ccco1)c1c(N)n(CC(C)C)c(=O)[nH]c1=O`: the Potency was 44.7 µM (active).

Consider `Cc1cccc(NC(=O)/C(=C\c2ccco2)NC(=O)c2ccccc2)c1`, for which the Potency is 20 µM (active).

As for `Cc1ccc(NC(=O)CSc2nc3ccccc3c3nc(CCn4cncc4C)nn23)cc1F`, the Potency entry was “inactive”.

As for `Cc1ccc(Cn2c(=O)n(Cc3nc(-c4ccccc4)no3)c(=O)c3cc4c(cc32)OCO4)cc1`, the Potency entry was “inactive”.

As for `O=C(NCC1CCCO1)/C(=C\c1ccco1)NC(=O)c1ccccc1` (stereo not drawn), the Potency result is “inactive”.

In the case of `COc1cc(NS(=O)(=O)c2ccc(NC(=S)NC(=O)c3ccc(Br)cc3)cc2)ncn1`, the Potency is 17.8 µM (active).

Regarding `C[C@H]1CCC(=O)N([C@H](CSc2ccccc2)Cc2ccccc2)CC1`, the Potency result is “inactive”.

Regarding `COc1cc(NC(=O)CN2CCN(S(=O)(=O)c3ccc(Br)cc3)CC2)cc(OC)c1`, the Potency result is “inactive”.

With `CCOc1ccc(-c2cc3c(=O)n(CC(=O)NCc4ccc(OC)cc4)ccn3n2)cc1`, the Potency result was “inactive”.

For the compound `COc1ccc(N=C2SC(C(=O)Nc3ccc(F)cc3)CC(=O)N2C)cc1` (stereo not drawn), the Potency entry was “inactive”.

With `COc1cc(C(=O)Nc2ccc(-n3c(C)nc4ccccc4c3=O)cc2)cc(OC)c1OC`, the Potency entry is “inactive”.

On to `COc1ccc(NC(=O)CSc2nc(SC)ns2)c(OC)c1`, for which the Potency result is “inactive”.

With `CCOc1ccc(C(C)=O)cc1COC(=O)c1cnc(Cl)c(Cl)c1`, the Potency result is “inactive”.

On to `CC(=O)c1ccc(NC(=O)c2nc3nc(C)cc(C(F)F)n3n2)cc1`, for which the Potency result is “inactive”.

As to `CN1CCc2nc(SC(C(=O)O)c3ccccc3)c(C#N)c(-c3cccs3)c2C1` (stereo not drawn), the Potency was 39.8 µM (active).

Consider `O=C(Nc1ccccc1N1CCCCC1)c1ccc2nccnc2c1`, for which the Potency was 79.4 µM (active).

With `CC(=O)c1c(C)n(S(=O)(=O)c2ccc(Cl)cc2)c2ccc(NS(=O)(=O)c3ccc(Cl)cc3)cc12`, the Potency entry was “inactive”.

`CCOC(=O)c1c(C)[nH]c(CCC(=O)NCCCN2CCN(c3cccc(Cl)c3)CC2)c1C`: the Potency entry was “inactive”.

Regarding `Cc1c(NC(=O)Nc2ccc(F)c(Cl)c2)c(=O)n(-c2ccccc2)n1C`, the Potency entry is “inactive”.

As to `Cn1c(=O)c(=O)n(C)c2cc(NC(=O)c3ccccc3Br)ccc21`, the Potency result is “inactive”.

On to `Cc1ccc(NC(=O)NC(C)c2c(-n3cccc3)sc(C)c2C)c(C)c1` (stereo not drawn), for which the Potency entry was “inactive”.

Take `CCCc1[nH]nc2c1C(c1ccc(Br)s1)C(C#N)=C(N)O2` (stereo not drawn): the Potency result is “inactive”.

Take `C#CCOCCOCCOCCNc1nc(N2CCN(C(=O)[C@H](Cc3ccc(O)cc3)n3cc(C(N)CC(C)C)nn3)CC2)nc(N2CCN(C(=O)[C@H](CCC(=O)O)n3cc(C(N)[C@H](C)CC)nn3)CC2)n1` (stereo partly drawn): the Potency entry is “inactive”.

As for `COC(=O)c1nc(NC(=O)c2ccc(Cl)cc2)n[nH]1`, the Potency was 39.8 µM (active).

For `CCn1c(SCC(=O)Nc2nccs2)nnc1-c1ccco1`, the Potency entry was “inactive”.

Turning to `O=C(CCC(=O)N/N=C/c1ccc(Br)o1)N/N=C/c1ccc(Br)o1`, the Potency is 35.5 µM (active).

Regarding `CC(C)CNC(=S)NC(=O)c1ccc(Cl)cc1`, the Potency is 50.1 µM (active).

Take `COc1ccccc1C(=O)N/C(=C/c1ccc2c(c1)OCO2)C(=O)Nc1cccc(C(=O)O)c1`: the Potency result was “inactive”.

Turning to `Fc1ccccc1/C=C1\CCCC2=C1Nc1ncnn1C2c1ccccc1F` (stereo not drawn), the Potency was 1.26 µM (active).

Regarding `CC1=C(C(=O)N2CCN(c3cccc(C(F)(F)F)c3)CC2)C2(CCCCC2)OC1=O`, the Potency entry is “inactive”.

As for `C=CCSc1nnc(N2C(=O)C(O)=C(C(=O)c3ccco3)C2c2ccc(F)cc2)s1` (stereo not drawn), the Potency was 14.1 µM (active).

Consider `CCN(C(=O)Cn1c(=O)nc(-c2ccccc2)c2cc(Cl)ccc21)c1cccc(C)c1`, for which the Potency result is “inactive”.

On to `O=C(O)c1ccc(CSc2nc3cccnc3n2Cc2cccc(F)c2)cc1`, for which the Potency result is “inactive”.

Turning to `COc1ccccc1CNC(=O)c1ccc(-n2c(C)cc3c2CCCC3)cc1`, the Potency result is “inactive”.

`S=C(Nc1cccnc1)Nc1ccccn1`: the Potency result is “inactive”.

Take `CCNC(=S)Nc1cccc(Cl)c1C`: the Potency entry is “inactive”.

With `O=C(Nc1c(C(=O)N2CCN(c3ccc(F)cc3)CC2)oc2ccccc12)c1ccco1`, the Potency result was “inactive”.

Take `Cc1cc(C)cc(OCC(=O)Nc2c(C(=O)c3ccccc3)oc3ccccc23)c1`: the Potency entry was “inactive”.

Turning to `Cc1ccc(-c2ccc(CCC(=O)O)n2-c2ccc(C(N)=O)cc2)cc1`, the Potency was 12.6 µM (active).

For the compound `COc1ccc(NC(=O)c2sc3nc[nH]c(=O)c3c2C)cc1`, the Potency entry was “inactive”.

With `CCOc1ccc(C(=O)c2cn(Cc3ccc(F)cc3)c3ccc(F)cc3c2=O)cc1`, the Potency result is “inactive”.

As to `COc1ccc(/C=C(/NC(=O)c2ccco2)C(=O)Nc2ccc(C(C)=O)cc2)cc1`, the Potency entry was “inactive”.

Consider `Cc1ccc(Nc2c(-c3ccc(Cl)cc3)nc3sccn23)c(C)c1`, for which the Potency entry is “inactive”.

On to `CCn1cc2nc(SCc3ccccc3Cl)n(CCc3ccccc3)c(=O)c2n1`, for which the Potency entry is “inactive”.

As to `CCOc1ccccc1NC(=O)c1ccc2c(c1)CCN2S(=O)(=O)c1ccc(C)cc1`, the Potency entry is “inactive”.

Regarding `O=[N+]([O-])c1ccc(N/N=C2/CCCCC2c2ccccn2)c([N+](=O)[O-])c1` (stereo not drawn), the Potency was 8.91 µM (active).

In the case of `Cc1ccccc1-c1nnc(SCC(=O)NCc2ccc3c(c2)OCO3)n1C`, the Potency entry was “inactive”.

For `O=S(=O)(c1ccc(C2CCCCC2)cc1)N1CCN(c2ccc(Cl)c(Cl)c2)CC1`, the Potency entry is “inactive”.

As to `O=c1[nH]c2cc(Br)ccc2n2cccc12`, the Potency entry was “inactive”.

Take `Oc1c(Cl)cc(Cl)cc1/C=N/c1ncn[nH]1`: the Potency is 20 µM (active).

For the compound `COc1ccc(CC(=O)Nc2nnc3n2CCS3)cc1OC`, the Potency result is “inactive”.

In the case of `COc1ccccc1NC(=O)c1oc2ccccc2c1NC(=O)C(C)C`, the Potency entry is “inactive”.

Turning to `O=C(c1ccco1)n1nc(-c2ccc(Cl)cc2)nc1NCc1ccccc1`, the Potency entry was “inactive”.

As to `O=C(Nc1ccccc1N1CCCC1)c1ccc2ccccc2c1`, the Potency entry is “inactive”.

For the compound `COc1ccccc1NC(=O)C1=C(C)Nc2nc(SCC(=O)c3ccc(C)cc3)nn2C1c1ccccc1C` (stereo not drawn), the Potency result was “inactive”.

For the compound `Cc1ccc(C(=O)N/C(=C/C=C/c2ccccc2)C(=O)NCc2ccco2)cc1`, the Potency entry is “inactive”.

With `COc1ccc(-c2nc(Cn3c(=O)cc(C)c4c(C)nn(-c5ccccc5)c43)c(C)o2)cc1OC`, the Potency result was “inactive”.

With `Cc1ccc(CNC(=O)CSc2c(C)cnc3c2c(=O)n(C)c(=O)n3C)cc1`, the Potency entry was “inactive”.
